Peg3 prom inh-1: inhibitors of Peg3 promoter; 360,000 tested, 1.7% active; inhibition, % at 20 µM; HeLa PEG-Prom luciferase reporter, luminescence, overnight;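 active = inhibition of at least 50% at 20 µM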
TRPM1 prom inh: reduces MITF-dependent TRPM1 promoter luciferase signal. SK-MEL-5 TRPM1 promoter luciferase, 24 h. inhibition, % at 12.5 µM. 330,000 tested, 0.83% active. AID 488899;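 active = mean inhibition across replicates of 60% or more, whatever share of single replicates reaches that level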
Beta2AR agonist: human beta-2 adrenergic receptor agonism by FAP | 340,000 tested, 0.43% active | AID 504454 | Am2.2-beta2AR cells, FAP receptor internalization, flow cytometry | response, % (no concentration beside the values);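 active = response above a set limit, near 3 SD of response in nonfluorescent compounds, cut at about 42% in these data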
KKLEB cytotox: CF airway cell cytotoxicity counter-screen | KKLEB CF airway cells viability, ATPlite luminescence, overnight; active compounds read low; cells stimulated with P. aeruginosa culture filtrate | activity change (cytotoxicity), % at 5 µM | 360,000 tested, 0.36% active;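 active = corrected activity change at or below -50% at 5 µM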
CF NFkB inh: cystic fibrosis NF-kB activation inhibition; KKLEB NF-kB-GFP reporter, PAF-induced, GFP fluorescence overnight; inhibition, % at 5 µM; 360,000 tested, 0.86% active;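 active = at least 50% inhibition at 5 µM, scaled per plate between neutral and stimulator controls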;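 also: PAF is a Pseudomonas aeruginosa culture filtrate used as stimulus; plate controls were PAF-stimulated DMSO wells for no effect and unstimulated DMSO wells for full effect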
HIF-2a inh: inhibitors of HIF-2a | 786-0 RCC cells HIF-2a reporter, luciferase luminescence, overnight | inhibition, % at 18.8 µM | 360,000 tested, 0.72% active | AID 624352;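 active = inhibition of the luminescence signal of 40% or more relative to plate controls, in a single-dose primary screen at 18.75 µM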
B2AR ag CP1: human beta-2 adrenergic receptor agonism, cherry pick | shares compounds with Beta2AR agonist | Am2.2-beta2AR cells, FAP surface receptor, flow cytometry; active compounds read low | percent response (surface receptor), % at 10 µM | 1,100 tested, 25% active | AID 540358;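 active = surface receptor percent response at or below 58%, roughly 3 SD from nonfluorescent compounds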
FAP fluor counter: flagged in Am2.2 fluorescence counterscreen for beta-2AR agonists | 1,100 tested, under 10 active | Am2.2 cells, FAP fluorogen flow cytometry; active compounds read low | calls only at 10 µM | shares compounds with Beta2AR agonist | AID 588765;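 active = percent response below a set limit in fluorescence channel 1 and below 50% in channel 8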
Peg3 prom inh-2: Peg3 promoter inhibition confirmation. shares compounds with Peg3 prom inh-1. HeLa PEG-Prom luciferase reporter, luminescence, overnight. inhibition, % at 20 µM. 1,300 tested, 84% active;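 active = at 20 µM dose, 40% or more inhibition averaged across four replicates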
Mdm2 MdmX conf: confirmation of inhibitors of human Mdm2/MdmX interaction, set 2. shares compounds with HIF-2a inh. SaOS-2 split-luciferase Mdm2/MdmX complementation, luminescence. inhibition, % at 8 µM. 740 tested, 99% active. AID 504601;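 active = mean inhibition of the luminescence signal across two replicates at or above 26 percent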
Target sequence (O15151 whole entry, looked up): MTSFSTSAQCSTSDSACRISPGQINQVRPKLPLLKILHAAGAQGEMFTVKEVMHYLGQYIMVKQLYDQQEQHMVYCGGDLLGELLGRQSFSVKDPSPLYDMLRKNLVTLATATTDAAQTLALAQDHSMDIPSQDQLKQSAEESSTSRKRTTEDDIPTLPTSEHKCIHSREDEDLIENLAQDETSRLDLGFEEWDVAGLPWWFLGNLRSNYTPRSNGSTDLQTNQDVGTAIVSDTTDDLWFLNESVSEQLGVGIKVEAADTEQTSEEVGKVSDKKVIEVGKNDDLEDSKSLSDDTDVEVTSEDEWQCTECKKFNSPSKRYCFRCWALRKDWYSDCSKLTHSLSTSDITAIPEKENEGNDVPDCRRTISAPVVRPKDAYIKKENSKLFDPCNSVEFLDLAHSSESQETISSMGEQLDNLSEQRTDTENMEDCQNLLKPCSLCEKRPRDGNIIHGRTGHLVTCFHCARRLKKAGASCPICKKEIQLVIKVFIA
Target sequence (Q00987 whole entry, looked up): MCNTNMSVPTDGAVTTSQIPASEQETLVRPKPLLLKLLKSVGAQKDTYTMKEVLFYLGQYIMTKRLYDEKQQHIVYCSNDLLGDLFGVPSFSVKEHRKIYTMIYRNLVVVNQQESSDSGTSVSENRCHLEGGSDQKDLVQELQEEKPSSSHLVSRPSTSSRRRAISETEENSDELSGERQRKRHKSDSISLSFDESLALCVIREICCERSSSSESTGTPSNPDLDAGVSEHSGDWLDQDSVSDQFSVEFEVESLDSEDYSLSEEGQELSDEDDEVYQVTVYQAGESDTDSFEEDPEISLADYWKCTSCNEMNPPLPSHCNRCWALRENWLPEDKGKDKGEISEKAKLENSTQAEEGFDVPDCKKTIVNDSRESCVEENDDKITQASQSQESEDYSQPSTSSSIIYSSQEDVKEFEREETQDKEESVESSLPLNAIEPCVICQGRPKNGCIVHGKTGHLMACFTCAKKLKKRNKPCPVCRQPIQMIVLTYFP
HIF-2a inh conf: HIF-2a inhibition, single concentration confirmation | shares compounds with HIF-2a inh | 786-0 RCC cells, HIF-2a luciferase reporter luminescence, overnight | inhibition, % at 18.8 µM | 1,800 tested, 56% active | AID 651580;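 active = mean inhibition across four replicates of at least 40 percent at the single tested concentration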
HIF-1a counter: counter-screen for HIF-2a inhibitors: HIF-1a inhibition in MiaPaCa-2 cells; shares compounds with HIF-2a inh; 1,800 tested, 72% active; MiaPaCa-2 HIF-1a luciferase reporter, desferoxamine, overnight; inhibition, % at 18.8 µM; AID 651589;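 active = mean inhibition of the reporter signal across four replicates at the single tested dose of 50% or more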
The depositor's hits bear a star; i = inactive; · = no result given. The list is not random: actives were taken first. Their share in the collection is about 2.8%.

SMILES	Peg3 prom inh-1	TRPM1 prom inh	Beta2AR agonist	KKLEB cytotox	CF NFkB inh	HIF-2a inh	B2AR ag CP1	FAP fluor counter	Mdm2 MdmX conf	HIF-2a inh conf	HIF-1a counter	others
O=S1(=O)CC(N2CCN(Cc3ccccc3F)CC2)CN1Cc1cn(Cc2ccc(C(F)(F)F)cc2)nn1 (stereo not drawn)	·	·	·	·	·	7.7	·	·	·	·	·
O=C(COC(=O)c1ccccc1C(=O)c1ccc(Cl)c([N+](=O)[O-])c1)NC1CC1	99.4*	81.1*	42.8*	-66.5*	105.1*	84.5*	68.1	i	102.7*	29.7	100.8*
C=CCn1c(-c2ccc(Cl)cc2)c[nH]c1=S	-51.3	4.0	·	6.9	-26.9	-120.6	108.9	i	·	·	·
COc1ccc2sc(N(CCCN(C)C)C(=O)c3ccc(S(=O)(=O)N(C)Cc4ccccc4)cc3)nc2c1	-9.8	22.1	15.4	-10.3	14.2	-19.4	·	·	·	·	·
COC(=O)c1ccc(C(=O)OC)c(-n2c(=O)c3ccccc3c3ccccc3c2=O)c1	23.3	40.7	54.5*	-18.1	3.6	45.4*	104.5	i	·	52.0*	-5.6
CCCNC(=O)c1nnsc1S(=O)(=O)c1ccc(Cl)cc1	101.1*	86.2*	80.7*	-47.6	88.9*	78.9*	54.7*	i	103.0*	68.9*	57.2*
Cc1cccc(NC(=O)c2ncn3c2C(=O)N(C)CC3)c1	-0.4	·	·	16.0	-41.5	-22.8	·	·	·	·	·
CCCC[C@@H]1CC2=C(C(=O)OC(C)(C)O2)[C@@H](c2ccc(F)cc2)O1	·	·	·	·	·	6.4	·	·	·	·	·
CCCCn1c(N)c(N(CC(C)C)C(=O)c2ccc(Br)s2)c(=O)[nH]c1=O	14.4	8.5	3.6	-2.3	11.9	9.8	·	·	·	·	·
COc1ccc(C)cc1N1C(=N)/C(=C2/Nc3ccccc3S2)C(c2ccccc2)C1=O (stereo not drawn)	90.6*	3.2	45.1*	-0.3	-6.3	83.0*	84.7	i	·	-11.1	88.2*
Cc1ccc(NC(=O)c2cc(N3C(=O)C=CC3=O)ccc2N2CCOCC2)cc1	108.0*	79.5*	123.1*	0.6	12.4	68.5*	42.3*	i	·	68.5*	18.5
Cn1nnnc1Sc1ncnc2scc(-c3ccc(Br)cc3)c12	102.8*	94.1*	67.8*	-92.1*	86.0*	93.5*	32.4*	i	103.2*	99.6*	105.8*
O=c1cc(-c2ccc(Cl)cc2)oc(=O)[nH]1	1.8	7.7	5.3	-6.4	-12.2	6.9	·	·	·	·	·
O=C(Nc1ccccc1Cl)c1cc(C2CCCN(C(=O)c3cccs3)C2)on1 (stereo not drawn)	-40.0	·	·	1.7	-10.1	-44.3	·	·	·	·	·
CCCc1nc2oc3c(NCCCN(C)C)ncnc3c2c2c1CCCC2	92.4*	77.6*	18.0	-17.7	11.4	17.0	151.7	i	100.7*	·	·	Peg3 prom inh-2=93.4*
COc1cccc(NC(=O)C2(C)CCN2Cc2ccccc2OC(F)F)c1 (stereo not drawn)	4.0	·	·	-2.9	17.9	6.0	·	·	·	·	·
COc1cccc(Nc2nc(C(N)COCc3ccccc3)cs2)n1 (stereo not drawn)	47.5	·	·	-24.7	22.7	8.7	·	·	·	·	·
CC(C)(C)c1cc(C(c2cccnc2)N2CCN(CCO)CC2)cc(C(C)(C)C)c1O (stereo not drawn)	104.4*	79.1*	61.7*	-6.9	27.5	88.9*	57.4*	i	103.2*	80.4*	74.5*
